Screening data from PubChem.
Pf growth 96h – Primary qHTS for delayed death inhibitors of the malarial parasite plastid, 96 hour incubation; P. falciparum luciferase reporter growth, 96 h; Potency, µM (titrated, usually from 28.7 µM), without a hit: at the top dose activity change, negative = inhibition, most hits filed as inhibitors; AID 504834, 2011; 6.9% of 320,000 active; further: potency means the concentration at half of the fitted maximal effect; on the % scale 0 is the no-effect control and ±100 the full control effect
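Erythrocytes infected with luciferase-expressing P. falciparum were dispensed at 2% hematocrit and 0.05% parasitemia (final), then incubated with compounds 96 hours at 37 C in 5% CO2. Luminescence after detection reagent addition reported growth.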
Giardia FBPA inh – qHTS Assay for Inhibitors of Fructose-1,6-bisphosphate Aldolase from Giardia Lamblia; purified Giardia FBPA; Potency, µM (highest dose often 59.6 µM), for inactives: top-dose activity, negative = inhibition, actives largely listed as inhibitors; 0.71% of 290,000 active; further: potency means the concentration at half of the fitted maximal effect; on the % scale 0 is the no-effect control and ±100 the full control effect; nearly all actives have a fitted effect of over 55% in size
Target sequence (A8B2U2 whole entry, looked up): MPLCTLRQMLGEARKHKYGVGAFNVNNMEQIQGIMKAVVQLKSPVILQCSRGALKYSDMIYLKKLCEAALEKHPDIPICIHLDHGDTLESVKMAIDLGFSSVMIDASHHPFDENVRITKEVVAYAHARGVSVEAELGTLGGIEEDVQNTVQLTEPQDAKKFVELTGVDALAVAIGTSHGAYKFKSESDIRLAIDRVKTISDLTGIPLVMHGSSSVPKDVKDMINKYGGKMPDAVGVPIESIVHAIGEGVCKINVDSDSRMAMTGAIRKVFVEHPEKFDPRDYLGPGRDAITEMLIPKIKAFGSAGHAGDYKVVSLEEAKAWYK
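Giardia FBPA (40 nM reagent) was preincubated 10 min at RT with compound (up to 57.5 uM final), then substrate plus GAPDH/TPI/NAD/arsenate coupling system with diaphorase/resazurin was added; resorufin fluorescence (525/598 nm) was read after 20 min.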
CHX counter – Cycloheximide Counterscreen for Small Molecule Inhibitors of Shiga Toxin | AID 2314, 2010 | 12% of 300,000 active | cell reporter, cycloheximide protein synthesis inhibition counterscreen | max response, %; in the data active means max response mostly above about 13%, no sharp cut-off; inactive means mostly below about 14%; further: read at 38.3 µM for the half of the compounds with a filed dose; 0% is about no effect
Shiga toxin inh – A qHTS for Small Molecule Inhibitors of Shiga Toxin | Vero cells, Shiga toxin protein synthesis inhibition reporter | inhibition, % at 38.7 µM | 9.2% of 290,000 active; in the data active means inhibition mostly above about 28%, no sharp cut-off; inactive means mostly below about 43%; further: 0% is about no effect
NS1 function inh – qHTS Assay for Inhibitors of Influenza NS1 Protein Function; Potency, µM (series often up to 46.1 µM), without a hit: at the top dose activity, positive = more growth; 0.4% of 270,000 active; AID 2326, 2010; calls by dose curve; further: potency means the concentration at half of the fitted maximal effect; actives are rising curves; nearly all actives have a fitted effect of over 50% in size
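Growth recovery, yeast-based: influenza A NS1 expressed in S. cerevisiae causes slow growth, and suppressors are detected by OD600. The parent strain without NS1 is used as positive control.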
Pf growth 48h – Primary qHTS for delayed death inhibitors of the malarial parasite plastid, 48 hour incubation. P. falciparum luciferase growth in erythrocytes, 48 h. Potency, µM (titrated, usually from 28.7 µM), without a hit: top-dose activity change, negative = inhibition, usual class: inhibitors. 5.9% of 310,000 active; further: potency means the concentration at half of the fitted maximal effect; on the % scale 0 is the no-effect control and ±100 the full control effect
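Read-out is firefly luciferase luminescence from an integrated reporter in P. falciparum, so falling signal marks reduced parasite growth. Infected erythrocytes were at 2% hematocrit and 0.1% parasitemia (final) in Albumax-supplemented RPMI 1640.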
* = called active by the depositor; ? = inconclusive; nt = not tested or not shown; [ ] = remark or other dose. Sampled rows, rich in hits. Any-hit rate of the full collection: about 21%. Unless noted, the call rests on the fitted dose curve; in most records, active means well fitted curve in the direction sought with a large enough effect; inconclusive means small, poorly fitted or top-dose-only effect, or another doubt; inactive means no such curve, though single readings can be large; an effect the other way counts as inactive or inconclusive.

SMILES | Pf growth 96h | Giardia FBPA inh | CHX counter | Shiga toxin inh | NS1 function inh | Pf growth 48h
CCOc1cc(C(C(=O)NCC2CCCO2)N(C(=O)Cn2nnc3ccccc32)c2ccccc2C(C)=O)ccc1O (stereo not drawn) | ? | 4.1% | -2.3 | -11.5 | -5.5% | ?
CC12CCC=CC1C(c1ccc(/C=C/c3ccccc3)cc1F)N(Cc1ccccc1)C2=O (stereo not drawn) | nt | -1.8% | 17.6 | 18.8 | nt | nt
COc1ccc(NC(=O)/C(C#N)=C\c2ccc(N3CCOCC3)o2)cc1 | 2.5% | -4.7% | 23.8* | 60.7 | 4.3% | -10.6%
COC(=O)C(C(=O)OC)C1c2ccccc2C=C(C)N1C(=O)OC (stereo not drawn) | nt | 0.0%[12.9 µM] | nt | nt | nt | nt
Cc1cc(C(F)(F)F)n2nc(-c3cccs3)cc2n1 | 0.0% | 4.3% | 31.1* | 39.4* | 3.7% | 54.1%
c1ccc(-c2ccc(OCCOCCn3cncn3)cc2)cc1 | 13.3% | 0.0% | 34.6* | 56.9* | -46.6% | 80.4%
CCc1cc2c(=O)c(-c3ccc4c(c3)OCCO4)coc2cc1OC(=O)c1ccco1 | nt | 0.7% | 37.9* | 93.2* | -0.3% | 8.5%
CCn1cc(CN2CCc3c([nH]c4ccccc34)C2c2cccc(OC)c2)c(C)n1 (stereo not drawn) | ? | -11.1% | -1.7 | 10.6 | -3.5% | 11.7µM*
C/C(=N\O)c1cccc[n+]1Cc1ccccc1 | nt | nt | nt | nt | -8.3% | nt
COC(=O)C1=C(C)N(Cc2ccccc2)C2=C(C(C)=O)C[C@@](O)(C(=O)OC)C(=O)N2C1c1ccccc1 (stereo partly drawn) | nt | 1.9%[12.9 µM] | nt | nt | nt | nt
Cc1ccc(S(=O)(=O)N2CCCC2)cc1C(=O)N1CCC(C)CC1 | -7.5% | nt | -1.2 | 0.8 | -0.9% | 0.1%
CC(=O)Oc1c(/C=C(\C#N)C(N)=O)[nH]c2ccccc12 | -14.8% | ? | 21.5 | 10.8 | -19.6% | 10.4µM*
Clc1ccccc1C(Nc1ncccn1)Nc1ncccn1 | nt | nt | nt | nt | -8.2% | nt
Nc1ccc2nc(C(F)(F)F)[nH]c2c1 | 30.7% | ? | -0.5 | -6.2 | -0.1% | 3.3%
CCN(CC)CCCn1c(-c2ccccc2)nc2c(N3CCOCC3)nc(C)nc21 | nt | 0.8% | nt | nt | nt | nt
CCOP(=O)(OCC)/C(C#N)=C/c1c[nH]c2ccccc12 | ? | 1.8% | -2.0 | 7.1 | 3.7% | ?
COCCN(C(=O)COC(=O)CCC1CCCC1)c1c(N)n(Cc2ccccc2)c(=O)[nH]c1=O | ? | nt | nt | nt | nt | -12.7%
O=C(COc1cccnc1[N+](=O)[O-])Nc1cc(S(=O)(=O)N2CCCCC2)ccc1Cl | -0.4% | -3.3% | -3.6 | 2.1 | -9.1% | -13.7%
O=C(CSc1nnc(NC(=O)C2CC(=O)N(c3ccc(F)cc3)C2)s1)NCc1ccco1 (stereo not drawn) | ? | -8.0% | -3.2 | -4.0 | 18.2% | ?
Cc1ccc(C(=O)N2CCN(c3ccc([N+](=O)[O-])c(NCc4ccco4)c3)CC2)cc1 | 4.65µM* | nt | 2.0 | -10.3 | 10.8% | ?
CC(C(=O)NC1C=CS(=O)(=O)C1)N1C(=O)/C(=C\c2ccccc2)SC1=S (stereo not drawn) | ? | -3.6% | 23.1* | 23.7* | -17.0% | -11.8%
O=C(CSCc1c(Cl)cccc1Cl)Nc1ccc2c(c1)OCCO2 | 3.29µM* | -6.3% | 59.3* | 76.3* | -12.6% | 49.4%
CCOC(=O)[C@]1(C(NC(=O)OC)c2cccc(C)c2)CCCC1=O (stereo partly drawn) | nt | -1.1%[12.9 µM] | nt | nt | nt | nt
O=C(Nc1ccc(F)cc1F)N1CCCC(c2nc(-c3ccc(F)cc3)no2)C1 (stereo not drawn) | 42.8% | 2.7% | 22.6* | 41.1 | -6.5% | 29.7%
COc1ccc(N2C(=O)c3ccccc3NC23CCCC3)cc1 | 191.0% | 2.1% | 31.5* | 43.6* | nt | 194.7%
SMILES | Pf growth 96h | Giardia FBPA inh | CHX counter | Shiga toxin inh | NS1 function inh | Pf growth 48h
O=C(NC1=NCCS1)c1cccs1 | ? | 8.6% | -2.8 | 11.2 | 4.8% | ?
CC(=O)N1CCc2cc(S(=O)(=O)NC(CC(C)C)C(=O)N3CCc4ccccc4C3)ccc21 (stereo not drawn) | 66.2% | 10.8% | -2.8 | -4.0 | 3.0% | ?
Cc1nc2ccc(Br)cn2c1C(=O)N/N=C\c1ccccc1Cl | 3.29µM* | -12.3% | -1.1 | nt | -6.5% | 70.2%
Cc1ccc(-c2cc(C(=O)Nc3nccs3)c3ccccc3n2)o1 | 9.28µM* | -9.4% | -2.5 | -4.7 | -25.2% | ?
CN(C)C(=S)c1ccc(N(C)C)cc1 | 21.1% | 1.5% | 15.0 | -6.7 | 8.8% | 43.3%
CCN1C(=O)c2n[nH]c(C(=O)OC)c2C1=O | 10.4µM* | 20.2% | 5.9 | 5.1 | 24.3% | ?
CCCOc1ccc(/C(O)=C2/C(=O)C(=O)N(CCCn3ccnc3)C2c2cccs2)cc1 (stereo not drawn) | 16.3% | 15.1% | 15.7* | 13.1 | 2.9% | 17.0%
CN1C(=O)N(C)C(=O)C2(Cc3cc(NC(=O)c4ccc(F)cc4)ccc3N3CCCC32)C1=O (stereo not drawn) | 14.7µM* | nt | 10.3 | 14.7 | ? | ?
O=C(CSCc1ccccc1Cl)N1CCN(c2ccccn2)CC1 | 0.0% | -13.0% | 58.8* | 119.4* | -19.2% | nt
O=C(c1ccc(S(=O)(=O)N2CCCC2)cc1)N1CCC(CN2C(=O)c3cccc4cccc(c34)C2=O)CC1 | 1.31µM* | 3.4% | -0.6 | 4.8 | 7.4% | 11.7µM*
CN(C(=O)COC(=O)c1ccc(Br)c([N+](=O)[O-])c1)c1c(N)n(Cc2ccccc2)c(=O)[nH]c1=O | 4.6% | nt | nt | nt | nt | -20.3%
O=C(NC1=NCCS1)c1cc2ccccc2o1 | 76.2% | -8.3% | 17.7* | 17.2 | -48.0% | 201.6%
CCOC(=O)C1=C(C)NC(=O)NC1c1cc2c(cc1Br)OCO2 (stereo not drawn) | -4.4% | 17.2% | 4.1 | -2.2 | 3.9% | 9.28µM*
Cc1cc(C)c(OCC(=O)N/N=C/c2ccc3c(c2)OCO3)c(C)c1 | 11.7µM* | 4.5% | -4.1 | -11.2 | -13.1% | 10.2%
Cn1cc([N+](=O)[O-])c(C(=O)NC2CCCCCC2)n1 | ? | nt | -0.4 | -5.0 | 10.2% | -0.6%
Cn1ccc(NC(=O)Nc2cccc([N+](=O)[O-])c2)n1 | -2.2%[5.75 µM] | -4.4% | 22.6* | 39.1* | -3.1% | ?
Cc1cc(C)n2nc(C(=O)OCC(=O)Nc3ccc(F)cc3F)nc2n1 | 71.8% | nt | nt | nt | nt | -5.5%
OC(COC1CCCCC1)CN1CCCCC1 (stereo not drawn) | ? | nt | -7.4 | 17.8 | 11.5% | 14.5%
Cc1cc(OC(C)C(=O)NCc2cccnc2)c2c(C)cc(=O)oc2c1 (stereo not drawn) | ? | -4.8% | -6.2 | -4.8 | -6.9% | ?
Clc1ccc(C[n+]2cc(-c3ccccc3)n3c2CCCCC3)c(Cl)c1 | 2.62µM* | 3.8% | -10.4 | -5.2 | -3.3% | 0.738µM*
N#Cc1ccc(Oc2ccc(-c3nc4ccccc4nc3-c3ccccc3)cc2)cc1C#N | 3.7µM* | 1.0% | -1.5 | -1.6 | -3.2% | -25.3%
O=C(COc1ccc(F)cc1Cl)Nc1cccc(S(=O)(=O)N2CCCCCC2)c1 | 13.1µM* | nt | nt | nt | nt | ?
COC1CCN(Cc2cn(Cc3ccccc3)nc2-c2cc3ccccc3o2)CC1 | 10.4µM* | 1.8% | -2.9 | -4.5 | -5.0% | 10.4µM*
CCNc1nc(CN2CCCCC2)nc2scc(-c3ccccc3)c12 | -3.7% | 5.2% | -3.2 | -8.7 | -11.7% | 0.0%
